According to PubChem BioAssay AID431 (Sanford-Burnham Center for Chemical Genomics, 2006):
The whole screen tested about 63,000 compounds, of which about 1,100 (1.7%) were called active. What follows is part of a selection rich in actives, with near analogues and random picks from the rest. Potency and affinity values are given separately. Unmarked numbers belong to inactive results.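 Rule for the calls: active = compounds whose percent cytotoxicity in the single-dose primary screen, scaled between solvent and toxic-drug controls, exceeds 50; inactive = the rest.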

Test: cytotoxicity in KRAS-transformed pancreatic duct cells, primary screen, cell-based, fluorescence, HTS (AID 431);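 note: 0% = DMSO solvent wells and 100% = doxorubicin-treated wells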
Settings: HPDE-C7K KRASV12 cells, Alamar Blue viability, 48 h; at 10 µM; stronger effect = higher value

SMILES | cytotoxicity
CC1CCCN(S(=O)(=O)c2cccc(-c3cn4cccnc4n3)c2)C1 (configuration not stated) | -3%
Cc1nnc(NC(=O)c2cc3n(n2)C(C(F)(F)F)CC(C2CC2)N3)s1 (configuration not stated) | -34.9%
Cn1nnnc1SCCNCc1cccc2ccccc12 | -3%
COCCCNc1oc(COc2ccc(Cl)cc2Cl)nc1C#N | 18.7%
Oc1ccc2cccnc2c1 | 4.8%
C=COCCNC(=O)C1CC(=O)N(c2ccc(C)cc2)C1 (configuration not stated) | 13.2%
COC(=O)CN(c1cc(C(F)(F)F)ccc1Cl)S(C)(=O)=O | -0.9%
Cc1ccc(-c2nnc3ccc(SCC(=O)N4CCCCC4)nn23)cc1 | -7%
O=C(O)CCN1C(=O)C2C3C=CC(C3)C2C1=O (configuration not stated) | 4.7%
CCOC(=O)c1c(N)sc(C(=O)N2CCOCC2)c1C | -10.1%
CC1(C)CC(=O)c2cnc(NC(=O)CCc3ccccc3)nc2C1 | -12.6%
COc1ccc(OC)c(NC(=O)c2cc(-c3cc(Cl)ccc3O)n[nH]2)c1 | 1.7%
c1ccc(-c2cc(-c3nc(-c4ccccn4)no3)c3ccccc3n2)cc1 | 60.7% (active)
COc1ccc(Cl)cc1CN1CCN(c2nc(C)cc(C)c2C#N)CC1 | 22.3%
COc1ccccc1Oc1cc(C#N)c(C#N)cc1-n1nnc2ccccc21 | -24.3%
CCOC(=O)C1CCCN(c2c(NCc3ccco3)c(=O)c2=O)C1 (configuration not stated) | 2.5%
Cc1nc(NC(=O)c2csc3ccccc23)sc1C | 2.8%
CCCCOC(=O)CSC1=C(C#N)C(c2ccc3c(c2)OCO3)CC(=O)N1 (configuration not stated) | 21.6%
CC(=Nc1ccccc1)Nc1ccccc1 | -3.8%
N#Cc1nc(-c2cccs2)oc1NCc1ccccc1 | 3.2%
CC(C)CC(NC(=O)COc1ccccc1)C(=O)O (configuration not stated) | 5.6%

SMILES | cytotoxicity
COc1ccc(C(=O)/C=C/Nc2c(C)n(C)n(-c3ccccc3)c2=O)cc1OC | 20.1%
O=C(NC1CCCCC1)N1CCC(n2c(=O)[nH]c3ccccc32)CC1 | -0.1%
O=C(c1cnccn1)N1CCc2ccccc21 | -21%
Cc1ccccc1-c1noc(-c2ccc(O)cc2)n1 | 29.6%
CC(=O)c1sc(NC(=O)c2ccc(Cn3cc(Br)cn3)o2)nc1C | 1.1%
CCN(CC)c1ccc(-c2nn3c(-c4cccnc4)nnc3s2)cc1 | 56.4% (active)
O=C(CSc1ncc(-c2ccc(F)cc2)n1Cc1ccco1)Nc1ccc2c(c1)OCO2 | 86.3% (active)
COc1ccc(C(=O)Oc2ccc3c(c2)OCO3)cc1OC | -16.2%
Cc1ccc(CNC(=O)CCS(=O)(=O)c2cccc3nonc23)cc1 | -9.3%
CCOC(=O)Cc1cc(=O)n(-c2nc3ccccc3s2)[nH]1 | 79.8% (active)
O=C(c1cccs1)n1cc(C(=S)N2CCOCC2)c2ccccc21 | 10%
CC(C)(C)C(=O)/C=C(N)/C=C/c1ccccc1 | -7%
CCN(CC)CCNC(=O)c1c(C)oc2cc(Br)c(OC)cc12 | 15.1%
CCOc1ccc(C2CC(c3ccc(F)cc3)n3ncnc3N2)cc1 (configuration not stated) | 3.1%
Cn1c(N2CCN(c3ccccn3)CC2)nc2c1c(=O)n(Cc1ccc(Cl)cc1)c(=O)n2C | 70% (active)
Cc1nc(NC2=NCN(Cc3cccnc3)CN2)nc2ccccc12 | 6.2%
CCOC(=O)c1cnc(SCC(=O)Nc2sc(C)c(C)c2C#N)nc1N | -2.2%
Cc1ccc(CCNC(=O)c2nnn(-c3cc(C)cc(C)c3)c2N)cc1 | 8.1%
CCN1C(=O)c2cccc3c(NC(=O)c4ccc5c(c4)OCCO5)ccc1c23 | 95.1% (active)
CCCc1nc(NC2CCCCC2)c(C#N)c2c1COC(C)(C)C2 | -33.6%
CC1CCN(CC(O)COc2ccc(F)cc2)CC1 (configuration not stated) | -1.9%

SMILES | cytotoxicity
COc1ccc(CNc2ccc(-c3ccc(OC)cc3)nn2)cc1 | 59.4% (active)
COc1cccc(NC(=O)CSC2=C(C#N)C(c3ccco3)C3=C(CCCC3=O)N2)c1 (configuration not stated) | 15.3%
CCn1c(SCC(=O)NCc2ccco2)nc2cccnc21 | -20.4%
COc1ccc(C(=O)CSc2nnc(-c3ccccn3)n2Cc2ccco2)cc1 | 5%
O=C(CC1SCCNC1=O)Nc1cc(Cl)cc(Cl)c1 (configuration not stated) | -5.4%
O=C(Nc1ccccc1F)C1CCCN(S(=O)(=O)c2cccc3cccnc23)C1 (configuration not stated) | 7%
COc1ccc(-c2csc(N3CCOCC3)n2)cc1OC | 2.9%
O=C(Cc1ccc(Cl)c(Cl)c1)OCC(=O)c1ccc[nH]1 | -10.8%
Cc1onc(-c2ccccc2)c1C(=O)OCC(=O)Nc1ccc2c(c1)OCO2 | 1.3%
O=S(=O)(c1ccc2ccccc2c1)N(CC(O)CN1CCOCC1)c1ccccc1 (configuration not stated) | -11.1%
CC(C)(C)c1ccc(C(O)CCCN2CCC(C(O)(c3ccccc3)c3ccccc3)CC2)cc1 (configuration not stated) | 121% (active)
NC1=NC2(CCC(c3ccccc3)CC2)n2c(nc3ccccc32)N1 (configuration not stated) | 68.7% (active)
CCOC(=O)C1CCN(c2c(N(C)Cc3ccco3)c(=O)c2=O)CC1 | 11%
COc1ccc(S(=O)(=O)Cc2ccc(C(=O)NCCCN(C)c3ccccc3)o2)cc1 | 2.5%
CC(C)C1CC(c2csc(N)n2)CCO1 (configuration not stated) | 7.1%
CCN(CC)c1ccc2cc(-c3nnc(-c4ccncc4)o3)c(=O)oc2c1 | 71.1% (active)
C=CCn1c(SCC2=C(C(=O)OCC)C(C)NC(=O)N2)nnc1C1CCCCC1 (configuration not stated) | -17.2%
COC(=O)COc1ccc(S(=O)(=O)Nc2cc(OC)ccc2OC)cc1 | 0%
CCn1c(-c2ccco2)nc2ccccc21 | 5.1%
CCn1c(SCC(=O)NCCc2ccc(F)cc2)nnc1-c1cccs1 | 4.9%
